The panel holds about 83,000 compounds, 20% with a hit somewhere; the sample as a whole holds those more often.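 For each line, cells grew in 96-well plates with the test compound present at a single concentration for 48 hours.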 Values without a mark were called inactive. Active and inactive are the calls of the source. The calls were made as follows: active = growth percent below 10; inactive = the rest.

Holding throughout (assay): NCI-60 one-dose screen, 48 h (100 = growth as untreated, 0 = no growth, -100 = all killed)
Holding throughout (details): 10 µM unless noted

The test system of experiment [1] is HCT-15 colon.
Experiment [2] relates to HT29 colon.
Experiment [3] concerns SNB-75 CNS.
For experiment [4], the system named is SNB-19 CNS.
Experiment [5] concerns U251 CNS.
The test system of experiment [6] is PC-3 prostate.
Experiment [7] relates to SK-MEL-5 melanoma.
Experiment [8] concerns UACC-62 melanoma.
Experiment [9] has as its system LOX IMVI melanoma.
Experiment [10] has as its system SK-MEL-28 melanoma.
Experiment [11] deals with EKVX NSCLC.
Experiment [12] deals with SN12C renal.
Experiment [13] deals with UO-31 renal.
Experiment [14] concerns TK-10 renal.
Experiment [15] has as its system ACHN renal.
For experiment [16], the system named is CAKI-1 renal.
Experiment [17] concerns A498 renal.
Experiment [18] concerns CCRF-CEM leukemia.
Experiment [19] relates to MOLT-4 leukemia.
Experiment [20] has as its system SK-MEL-2 melanoma.

`Nc1c(C(=O)Nc2ccncc2)sc2nc3c(cc12)CCCCC3`: the growth was 64% in experiment [1]; 52.9% in [2]; 93.5% in experiment [3]; 95.9% in [4]; 83.7% in experiment [5]; 83.8% in [6]. Further, the growth is -0.0144% (active) in [7]; 80.7% in experiment [8]; 84% in experiment [9]; 82.5% in experiment [10]; 74.2% in experiment [11]; 78.9% in [12]. For the same compound, the growth in experiment [13] is 66.6%; in experiment [14], 85.9%; in experiment [15], 88.6%; in [16] it was 81.6%; in experiment [17], 74.5%; in experiment [18], 54.4%. In addition, in experiment [19], the growth is 40.3%.

Consider `CCOC(=O)/C=C/c1c(C)[nH]c(=O)[nH]c1=O`, for which the growth in [1] is 21.3%; in experiment [2], 31.4%; in experiment [3], 110%; in experiment [4], 93.4%; in [5], 81.2%; in experiment [6] it was 80.9%. In addition, the growth in experiment [7] is 90.7%; in experiment [8], 87.6%; in [9], 82.6%; in [10] it was 117%; in [11], 77.6%; in [12] it was 95.4%. Moreover, the growth in [13] is 102%; in experiment [14], 95.5%; in [15] it was 1.8% (active); in [16] it was 63.8%; in experiment [17], 111%; in experiment [18] it was 89.3%. Besides, the growth in [19] is 61.3%.

As to `NS(=O)(=O)c1ccc(N/C=C/C(=O)c2cc3ccccc3oc2=O)cc1`, the growth was 93.5% in experiment [1]; 108% in experiment [2]; 76.1% in experiment [3]; 103% in experiment [4]; 97.2% in [5]; 93.7% in experiment [6]. In addition, the growth in experiment [7] was 92.6%; in experiment [8] it was 93.7%; in [9], 93%; in experiment [10], 111%; in experiment [11], 84%; in experiment [12], 96%. Also, the growth in [13] was 62.4%; in experiment [14], 125%; in [16] it was 80.1%; in experiment [17], 111%; in experiment [18], 108%; in experiment [19], 103%.

Consider `COc1ccc(OC)c(-c2cn3nc(-c4c[nH]c5ccc(Br)cc45)sc3n2)c1`, for which the growth in [1] was 24.6%; in experiment [2] it was 10%; in [3] it was 45%; in [4], 75.4%; in [5] it was 36.9%; in experiment [6] it was 40.9%. The growth was 75.3% in experiment [7]; 50.1% in [8]; -50.5% (active) in experiment [9]; 59.5% in experiment [10]; 36.9% in experiment [11]; 44.2% in [12]. The growth in experiment [13] is 45%; in [14], 62%; in [15], 38.8%; in experiment [16] it was 29.7%; in experiment [17] it was 86.1%; in experiment [18], 32.8%. The growth in experiment [19] was 48.8%.

`C[N+](C)(C/C=C/c1ccccc1)Cc1ccccc1`: the growth in [1] was 97.8%; in experiment [2], 91.9%; in [3], 87.5%; in experiment [4], 104%; in [5], 102%; in experiment [6] it was 97%. In addition, the growth in experiment [7] is 95.6%; in experiment [8], 99.3%; in [9] it was 89%; in experiment [10], 102%; in [11], 92.7%; in experiment [12], 101%. Besides, the growth is 82.4% in [13]; 96.3% in experiment [14]; 99.4% in experiment [15]; 97.2% in [16]; 94.6% in experiment [17]; 149% in experiment [18]. Besides, the growth in experiment [19] was 103%.

Regarding `c1ccc(CCc2ccccc2-c2cc(-c3ccccc3)on2)cc1`, the growth in experiment [1] is 83.6%; in experiment [2] it was 68.2%; in experiment [3], 80.5%; in experiment [4], 90.3%; in experiment [5], 95.3%; in experiment [6] it was 89.1%. Also, the growth is 78.9% in experiment [7]; 71.1% in experiment [8]; 92.2% in experiment [9]; 93.9% in experiment [10]; 86.4% in experiment [11]; 85.5% in experiment [12]. The growth was 75.5% in experiment [13]; 110% in experiment [14]; 89.2% in experiment [15]; 92.2% in experiment [16]; 89% in [17]; 82.7% in experiment [18]. Moreover, in experiment [19], the growth is 73.1%.

Regarding `C=CC(=O)NCCOc1cccc(Nc2cc(NCCCNC(=O)C3CCC3)c(Br)cn2)c1`, the growth in experiment [1] was 1.43% (active); in [2], -15.2% (active); in experiment [3] it was -69.2% (active); in [4], 5.36% (active); in experiment [5], 0.984% (active); in experiment [6] it was 5.12% (active). For the same compound, the growth was -41.4% (active) in experiment [7]; -25.3% (active) in [9]; -11.9% (active) in [10]; -43.8% (active) in experiment [20]; -13.6% (active) in [11]; 3.07% (active) in experiment [12]. Further, the growth was -42.2% (active) in experiment [13]; -43.4% (active) in [14]; 7.24% (active) in experiment [15]; -38.2% (active) in experiment [16]; -54% (active) in experiment [17]; 1.92% (active) in [18]. Also, in [19], the growth is -10.5% (active).

Turning to `NC(=O)OCCn1cc(-c2nc(-c3c[nH]c4ncccc34)cs2)c2ccccc21`, the growth in [1] was 28%; in experiment [2], 8.34% (active); in experiment [3] it was 10.6%; in [4], 42.2%; in experiment [5] it was 20%; in [6] it was 33.2%. Further, the growth is 18.5% in [7]; 30.1% in experiment [9]; 61.7% in [10]; 2.38% (active) in experiment [20]; 42.1% in [11]; 49.1% in experiment [12]. Also, the growth in experiment [13] was 34.1%; in experiment [14], 62.3%; in [15], 38%; in [16] it was 34.5%; in experiment [17], -11.7% (active); in experiment [18] it was 21.7%. Further, in [19], the growth was 19.6%.
